Source: PubChem BioAssay (National Center for Advancing Translational Sciences (NCATS))
ALOX15 inhib – blocks human 15-lipoxygenase activity. hit rate 1.4% among 74,000. Potency, µM (highest dose often 57.1 µM), actives largely listed as inhibitors. P16050. purified 15hLO-1, xylenol orange hydroperoxide absorbance; also: nearly all actives have a fitted effect of over 55% in size
Target sequence (P16050 whole entry, looked up): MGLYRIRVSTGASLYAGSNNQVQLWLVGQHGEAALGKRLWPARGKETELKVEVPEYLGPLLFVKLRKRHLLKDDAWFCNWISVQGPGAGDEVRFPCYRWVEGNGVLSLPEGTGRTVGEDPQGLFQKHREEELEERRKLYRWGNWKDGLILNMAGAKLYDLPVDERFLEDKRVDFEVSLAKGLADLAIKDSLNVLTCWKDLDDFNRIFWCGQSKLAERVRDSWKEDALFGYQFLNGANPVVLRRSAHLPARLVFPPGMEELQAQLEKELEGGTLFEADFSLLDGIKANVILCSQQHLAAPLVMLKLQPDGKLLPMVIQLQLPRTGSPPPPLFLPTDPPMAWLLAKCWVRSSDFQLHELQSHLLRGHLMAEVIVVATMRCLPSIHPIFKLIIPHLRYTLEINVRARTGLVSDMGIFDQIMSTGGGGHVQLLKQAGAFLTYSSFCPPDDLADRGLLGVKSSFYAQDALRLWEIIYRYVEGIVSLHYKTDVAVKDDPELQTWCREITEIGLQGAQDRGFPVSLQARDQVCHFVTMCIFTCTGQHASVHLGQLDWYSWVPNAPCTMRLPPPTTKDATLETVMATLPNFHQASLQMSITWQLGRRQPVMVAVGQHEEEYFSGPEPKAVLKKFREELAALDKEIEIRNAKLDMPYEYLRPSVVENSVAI
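40 nM 15hLO-1 + cpd, 15 min RT; start w/ 50 uM AA (final), 6 min RT; stop/detect w/ 200 uM XO + 300 uM Fe(II) in 50 mM H2SO4, 30 min; A573/A405. Buffer 25 mM Hepes pH 7.5, 0.01% Triton X-100. No-enzyme wells as negative control.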
Casp1 inh – blocks human caspase-1 allosterically or competitively | P29466 | Caspase-1 enzyme, Ac-WEHD-AFC fluorogenic rate | Potency, µM (series often up to 57.5 µM), actives largely listed as inhibitors | hit rate 0.03% among 75,000
HEK293 cAMP cs – counter-screen for TSHR agonists: cAMP increase in parental HEK293; parental HEK293 CNG cAMP sensor, membrane potential fluorescence; Potency, µM (series often up to 57.1 µM), usual class: activators; hit rate 2.5% among 73,000; also: nearly all actives have a fitted effect of over 55% in size
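Counterscreen for endogenous-receptor signalling: CNG-channel HEK 293 cells report cAMP rise by membrane depolarization. After 60 min dye equilibration with 100 uM RO 20-1724, compounds incubated 30 min before bottom-read fluorescence at 590 nm.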
Casp7 inh – blocks human caspase-7 allosterically or competitively; P55210; recombinant caspase-7, Ac-DEVD-AFC fluorescence rate; Potency, µM (highest dose often 57.5 µM), most hits filed as inhibitors; hit rate 0.02% among 75,000; AID 889; active = well fitted inhibition curve with a large enough effect in the main read-out, with a control signal flat, not every such curve was filed as active; inconclusive = small, poorly fitted or top-dose-only effect, or a change in a side signal
TSHR agonist – agonists of human thyroid stimulating hormone receptor | P16473 | HEK293-CNG-TSHR cells (CNG channel as cAMP sensor), membrane potential dye, cAMP | Potency, µM (doses to about 57.1 µM), usual class: activators | hit rate 0.48% among 73,000 | AID 926; active = well fitted activation curve with a large enough effect in the main read-out, with a control signal flat, not every such curve was filed as active; inconclusive = small, poorly fitted or top-dose-only effect, or a change in a side signal; inactive = no such curve, though single readings can be large or run the other way; reference of the percent scale not stated here;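 also: the control signal comes from parental cells without the receptor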
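HEK 293 cells stably expressing TSHR and a modified CNG channel, with CNG-only parental cells as counterscreen, were preloaded 60 min at room temperature with membrane potential dye containing 100 uM RO 20-1724. Compound exposure was 30 min, and depolarization was read as fluorescence at 590 nm.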
ALOX15B inhib – blocks human 15-lipoxygenase 2 activity | O15296 | purified 15hLO-2, xylenol orange hydroperoxide absorbance | Potency, µM (titrated, usually from 57.1 µM), hits mostly inhibitors | hit rate 0.56% among 110,000 | AID 881; also: nearly all actives have a fitted effect of over 60% in size
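Enzyme 50 nM, AA 45 uM, 25 mM Hepes pH 7.5 + 0.01% Triton X-100; cpd preinc 15 min RT, rxn 90 min RT; stop/detect with 200 uM XO + 300 uM Fe(II) in 50 mM H2SO4, 30 min; A573/A405.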
Each line names hits and unclear results; the compound was inactive in the other large screens. Sampled rows, rich in hits. Any-hit rate of the full collection: about 3%. Unless noted, calls follow the shape of the dose curve; as a rule, active = well fitted curve in the direction sought with a large enough effect; inconclusive = small, poorly fitted or top-dose-only effect, or another doubt; inactive = no such curve, though single readings can be large; an effect the other way counts as inactive or inconclusive.

COc1ccc(Cc2nnc3n2N=C(c2cc4ccccc4o2)CS3)cc1OC	HEK293 cAMP cs 25µM, TSHR agonist inconclusive (no result: ALOX15B inhib)
CCCCCCCCCCCCC/C=C\[C@H](O)[C@H](N)CO	none (no result: ALOX15 inhib, Casp1 inh, Casp7 inh, ALOX15B inhib)
Cc1cc(NC(=O)CS(=O)(=O)c2cn(Cc3ccccc3Cl)c3ccccc23)no1	HEK293 cAMP cs 25µM, TSHR agonist inconclusive
COc1ccc(C[C@@H]2C(=O)N[C@H](C)C(=O)N(C)[C@@H]3Cc4ccc(cc4)Oc4cc(ccc4O)C[C@H](C(=O)N[C@@H](C)C(=O)N[C@H](C)C(=O)N2C)N(C)C3=O)cc1	none
COC(=O)c1ccc(NC(=O)c2sc3nc(-c4ccccc4)cn3c2C)cc1	HEK293 cAMP cs 32µM, TSHR agonist inconclusive
CCC1Oc2ccc(C)cc2N(CC(=O)NCCCN2CCCCC2CC)C1=O (stereo not drawn)	none
COc1cccc(-c2cc(NCc3cccc(C)c3)ncn2)c1	HEK293 cAMP cs inconclusive, TSHR agonist inconclusive
Cc1ccc(CCNC(=O)c2coc3nc4ccccc4nc23)cc1	Casp1 inh inconclusive, HEK293 cAMP cs 20µM, TSHR agonist inconclusive
CCC/C=C(\CCC)C(NC(=O)Oc1ccc(F)cc1)c1ccc(C(=O)OC)cc1 (stereo not drawn)	HEK293 cAMP cs inconclusive, TSHR agonist inconclusive (no result: ALOX15 inhib)
CCN(C(=O)CN1CCCc2ccccc21)c1c(N)n(Cc2ccccc2)c(=O)[nH]c1=O	none
COc1ccc(C(=O)N2CCC3(CC2)CN(c2ccncc2)C3)cc1	none
c1cncc(-c2cncnc2NC2CCNCC2)c1	ALOX15 inhib 31.6µM
CCOC(=O)C1=C(C)Nc2nc(C)nn2C1c1ccc(OCC)c(OC)c1 (stereo not drawn)	none (no result: ALOX15B inhib)
COc1ccccc1C1C=C(c2ccccc2)Nc2nnnn21 (stereo not drawn)	Casp1 inh inconclusive, HEK293 cAMP cs 4µM, TSHR agonist inconclusive (no result: ALOX15B inhib)
COC(=O)c1ccc2c(=O)n(C3CCCCC3)c(SCC#N)nc2c1	ALOX15 inhib inconclusive, HEK293 cAMP cs 20µM, TSHR agonist inconclusive
COCCOC(=O)C1=C(C)NC2=C(C(=O)CC(C)(C)C2)C1c1cccnc1 (stereo not drawn)	Casp7 inh inconclusive (no result: Casp1 inh)
COc1cccc(Cn2c(=O)cnc3cnc(Nc4ccccc4)nc32)c1	HEK293 cAMP cs inconclusive, Casp7 inh inconclusive, TSHR agonist inconclusive, ALOX15B inhib inconclusive (no result: Casp1 inh)
COc1ccccc1NC(=O)Cn1nc(C(F)(F)F)c2c1CCCC2	HEK293 cAMP cs 20µM, TSHR agonist inconclusive
Cc1ccc(C(=O)N2CCN(c3ccc(Cl)cc3)CC2)cc1	HEK293 cAMP cs inconclusive, TSHR agonist inconclusive
CC[C@H](C)N(C)C(=O)c1cc2ccccc2c(-c2ccccc2Cl)n1	HEK293 cAMP cs inconclusive, TSHR agonist 25µM
O=C(NC1CCCCC1)N(Cc1ccccc1)Cc1ccco1	HEK293 cAMP cs 15.8µM, TSHR agonist inconclusive
COC(=O)C/C=C\[C@@H](C)[C@@H](/C=N\OC[C@@H](O)[C@H]1O[C@H]2OC(C)(C)O[C@H]2[C@@H]1O)NS(=O)(=O)c1ccc(C)cc1	none (no result: ALOX15B inhib)
O=C(Nc1ccccc1)c1cccc(N2CCCC2=O)c1	HEK293 cAMP cs 16µM, TSHR agonist inconclusive
Cc1cc(=O)oc2c1ccc1oc(/C(=N/O)c3ccccc3)c(C)c12	ALOX15 inhib 7.9µM, HEK293 cAMP cs inconclusive, TSHR agonist inconclusive, ALOX15B inhib inconclusive
COc1ccc2[nH]cc(CCNc3ncnc4ccc(-c5ccccc5C#N)cc34)c2c1	none
CN(C)C(=O)c1ccc(-c2ccc3ncnc(N(C)Cc4ccco4)c3c2)cc1	none (no result: TSHR agonist)
CCOC(=O)C1=C(C)Nc2nc(C)nn2C1c1ccc(OC)c(OC)c1 (stereo not drawn)	HEK293 cAMP cs 1.6µM, TSHR agonist inconclusive (no result: ALOX15B inhib)
COc1ccc(-n2c(=O)c(CCc3ccccc3)nc3cnc(OC)nc32)cc1	HEK293 cAMP cs inconclusive, TSHR agonist inconclusive
Cc1cc(C(=O)NCCc2ccc(S(=O)(=O)NC(=O)NN3CCCCCC3)cc2)no1	none (no result: ALOX15 inhib, Casp1 inh, HEK293 cAMP cs, Casp7 inh, TSHR agonist)
Cc1ccc(NC(=O)CN2C(=O)S/C(=C\c3cc(C)n(C)c3C)C2=O)cc1	ALOX15B inhib 16µM (no result: ALOX15 inhib, Casp1 inh, HEK293 cAMP cs, Casp7 inh, TSHR agonist)
COc1ccccc1C(CCN(Cc1cccs1)C(C)=O)c1ccco1 (stereo not drawn)	HEK293 cAMP cs 16µM, TSHR agonist inconclusive, ALOX15B inhib inconclusive
N#CC1=C(SCC(=O)c2ccc(Br)cc2)NC2=C(C(=O)CCC2)C1c1ccco1 (stereo not drawn)	none (no result: ALOX15 inhib, Casp1 inh, HEK293 cAMP cs, Casp7 inh, TSHR agonist)
O=C(NCc1cccnc1)[C@@H]1[C@@H](C(=O)O)[C@H]2CC[C@@H]1O2	HEK293 cAMP cs inconclusive, TSHR agonist inconclusive
COC(=O)[C@@]1(Cc2ccc(OC)cc2)[C@H]2c3cc(C(=O)N(C)C)n(Cc4cccc5ccccc45)c3C[C@H]2CN1C(=O)c1ccccc1	HEK293 cAMP cs inconclusive, TSHR agonist inconclusive (no result: ALOX15 inhib)
O=C1c2ccccc2C(=O)c2c(O)c(O)cc(O)c21	ALOX15 inhib 5µM (no result: HEK293 cAMP cs, TSHR agonist)
O=S(=O)(Nc1cccnc1)c1ccc(C2CCCCC2)cc1	HEK293 cAMP cs 25µM, TSHR agonist inconclusive
